Assay [1] is described as follows: Quantitative High-Throughput drug screen in 47 multiple myeloma cell lines against the NCATS MIPE library collection: Delta47_JCRB cell viability assay (AID 1918925; also: nearly all actives have a fitted effect of over 45% in size). An outline of the steps:
(§1)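 Viability readout: CellTiter-Glo luminescence following 5 min room-temperature incubation with reagent. Prior exposure: 48 h, 37C, humidified 5% CO2, 500 cells per well.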

Assay [2] in a line: Quantitative High-Throughput drug screen in 47 multiple myeloma cell lines against the NCATS MIPE library collection: Karpas620_DSMZ cell viability assay (AID 1918959). Also: nearly all actives have a fitted effect of over 30% in size. An outline of the steps: (§2)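 Primary qHTS used for cherry-picking: cells at 500/well, library compounds for 48 h (37C, 5% CO2), luminescent ATP assay.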
The nature of assay [3]: Quantitative High-Throughput drug screen in 47 multiple myeloma cell lines against the NCATS MIPE library collection: KMM1_JCRB cell viability assay (AID 1918960). Also: nearly all actives have a fitted effect of over 30% in size. An outline of the steps: (§3)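 ATP readout (CellTiter-Glo), 48 h drug incubation, 37 °C/5% CO2, 500 cells per well; normalisation to DMSO (100%) and media-only (0%) controls.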
Assay [4] in a line: Quantitative High-Throughput drug screen in 47 multiple myeloma cell lines against the NCATS MIPE library collection: Karpas417_ECACC cell viability assay (AID 1918961). The conditions noted are these: Karpas417 myeloma viability, CellTiter-Glo ATP luminescence, 48 h; viability (% of DMSO): at 45.8 µM (top of the series). The procedure, abridged: (§4)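 We plated 500 myeloma cells per well, pinned in MIPE 4.0 compounds, and incubated for 48 hours at 37C. ATP was then quantified with CellTiter-Glo, with DMSO and media-only wells defining 100% and 0%.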
Background: Cellular ATP, detected with luciferase, serves as a proxy for viable cell number.

Assay [5] can be described thus: Quantitative High-Throughput drug screen in 47 multiple myeloma cell lines against the NCATS MIPE library collection: KHM11_PLB cell viability assay (AID 1918962). Also: nearly all actives have a fitted effect of over 35% in size. The procedure, abridged: as §2
A short description of assay [6]: Quantitative High-Throughput drug screen in 47 multiple myeloma cell lines against the NCATS MIPE library collection: JIM1_ECACC cell viability assay (AID 1918964). The procedure, abridged: as §1
A short description of assay [7]: Quantitative High-Throughput drug screen in 47 multiple myeloma cell lines against the NCATS MIPE library collection: INA6_PLB cell viability assay (AID 1918965; also: nearly all actives have a fitted effect of over 55% in size). An outline of the steps:
as §4

A short description of assay [8]: Quantitative High-Throughput drug screen in 47 multiple myeloma cell lines against the NCATS MIPE library collection: H1112_PLB cell viability assay (AID 1918967; also: nearly all actives have a fitted effect of over 30% in size). The procedure, abridged:
as §1

Assay [9] can be described thus: Quantitative High-Throughput drug screen in 47 multiple myeloma cell lines against the NCATS MIPE library collection: Karpas25_ECACC cell viability assay (AID 1918968; also: nearly all actives have a fitted effect of over 35% in size). The procedure, abridged:
as §1

Assay [10] is described as follows: Quantitative High-Throughput drug screen in 47 multiple myeloma cell lines against the NCATS MIPE library collection: KMS27_JCRB cell viability assay (AID 1918970). Also: nearly all actives have a fitted effect of over 30% in size. An outline of the steps: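 CellTiter-Glo luminescence after 48 h drug exposure at 37 °C; 500 cells/well, 1536-well format, pin-tool compound addition; DMSO = 100%, media-only = 0% viability.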
Assay [11] is described as follows: Quantitative High-Throughput drug screen in 47 multiple myeloma cell lines against the NCATS MIPE library collection: KMS12BM_JCRB cell viability assay (AID 1918971). Also: nearly all actives have a fitted effect of over 35% in size. An outline of the steps: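 Myeloma cells (500 per well) were exposed to MIPE 4.0 compounds by pin transfer and incubated 48 hours at 37C, 5% CO2. Viability was read as ATP by CellTiter-Glo luminescence, normalised to DMSO (100%) and media-only (0%) wells.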

Assay [12] is described as follows: Quantitative High-Throughput drug screen in 47 multiple myeloma cell lines against the NCATS MIPE library collection: KMS20_JCRB cell viability assay (AID 1918973). Also: nearly all actives have a fitted effect of over 45% in size. The procedure, abridged: as §1
Assay [13] is described as follows: Quantitative High-Throughput drug screen in 47 multiple myeloma cell lines against the NCATS MIPE library collection: KMS21BM_JCRB cell viability assay (AID 1918974). Conditions: ATP luminescence, 48 h; viability: at 45.8 µM (top of the series) unless noted. The procedure, abridged:
as §1

A short description of assay [14]: Quantitative High-Throughput drug screen in 47 multiple myeloma cell lines against the NCATS MIPE library collection: AMO1_DSMZ cell viability assay (AID 1918927; also: nearly all actives have a fitted effect of over 30% in size). The procedure, abridged: as §1
The nature of assay [15]: Quantitative High-Throughput drug screen in 47 multiple myeloma cell lines against the NCATS MIPE library collection: ARD_JJKsccE7 cell viability assay (AID 1918929). An outline of the steps: as §1
The nature of assay [16]: Quantitative High-Throughput drug screen in 47 multiple myeloma cell lines against the NCATS MIPE library collection: JIM3_ECACC cell viability assay (AID 1918963; also: nearly all actives have a fitted effect of over 35% in size). An outline of the steps:
as §2

Assay [17] is described as follows: Quantitative High-Throughput drug screen in 47 multiple myeloma cell lines against the NCATS MIPE library collection: KMS12PE_JCRB cell viability assay (AID 1918972). Also: nearly all actives have a fitted effect of over 30% in size. An outline of the steps: as §4
Assay [18] in a line: Quantitative High-Throughput drug screen in 47 multiple myeloma cell lines against the NCATS MIPE library collection: ARP1_JJKsccF8 cell viability assay (AID 1918928; also: nearly all actives have a fitted effect of over 40% in size). An outline of the steps: as §3
Assay [19] can be described thus: Quantitative High-Throughput drug screen in 47 multiple myeloma cell lines against the NCATS MIPE library collection: JJN3_DSMZ cell viability assay (AID 1918966; also: nearly all actives have a fitted effect of over 50% in size). An outline of the steps:
as §1

A short description of assay [20]: Quantitative High-Throughput drug screen in 47 multiple myeloma cell lines against the NCATS MIPE library collection: EJM_DSMZ cell viability assay (AID 1918926; also: nearly all actives have a fitted effect of over 30% in size). An outline of the steps: as §1

Records with an inconclusive call do not appear. The source made the active and inactive calls. Calls follow the shape of the dose curve; as a rule, active = well fitted curve in the direction sought with a large enough effect; inconclusive = small, poorly fitted or top-dose-only effect, or another doubt; inactive = no such curve, though single readings can be large; an effect the other way counts as inactive or inconclusive.
Potency is read from the fitted curve at half-maximal effect.

As to `C[C@]1(CO)CN(c2cc(C(=O)Nc3ccc4c(c3)-c3c(c(C(N)=O)nn3-c3ccc(F)cc3)CC4)c(Cl)cn2)C[C@@]1(C)CO`, the Potency in assay [1] was 9.35 µM (active); in [2] it was 1.66 µM (active); in assay [3], 0.209 µM (active); in assay [4], 2.64 µM (active); in assay [5] it was 4.18 µM (active); in [6], 11.8 µM (active). The Potency in assay [7] was 2.64 µM (active); in assay [8], 11.8 µM (active); in assay [9], 14.8 µM (active); in [10], 0.0053 µM (active); in [11], 16.6 µM (active); in assay [12], 5.26 µM (active). For the same compound, the Potency in assay [13] is 5.26 µM (active).
Consider `COc1cccc(Nc2c(C(N)=O)cnc3c(C)cc(S(=O)(=O)c4cccc(C(=O)N(C)C)c4)cc23)c1`, for which the Potency result in assay [1], in [16] and in assay [11] was “inactive” in each case. Further, the Potency in [14] is 12.9 µM (active); in [15] it was 12.9 µM (active); in assay [3], 10.2 µM (active); in [17], 12.9 µM (active).
As to `NC(=O)c1c(OCc2c(F)cc(Br)cc2F)nsc1NC(=O)NCCCCN1CCCC1`, the Potency is 7.43 µM (active) in assay [1]; 9.35 µM (active) in [5]; 18.7 µM (active) in assay [7]; 18.7 µM (active) in assay [11]; 7.43 µM (active) in [12]. Further, the Potency result in assay [2], in [3], in assay [4] and in assay [10] was “inactive” in each case.
For `CN[C@H]1CCc2cc(OC)c(OC)c(OC)c2-c2ccc(OC)c(=O)cc21`, the Potency in [1] was 0.001 µM (active); in assay [18] it was 0.0015 µM (active); in assay [4], 0.059 µM (active); in assay [7], 0.001 µM (active); in [19], 0.0187 µM (active); in assay [9], 0.0105 µM (active). In addition, the Potency in [11] is 0.0017 µM (active). Also, the Potency entry in assay [2] was “inactive”.
Turning to `Cc1ccc(C(=O)Nc2ccc(CN3CCN(C)CC3)c(C(F)(F)F)c2)cc1C#Cc1cnc2cccnn12`, the Potency in assay [1] was 0.662 µM (active); in assay [18], 1.66 µM (active); in assay [2], 5.26 µM (active); in [3], 2.09 µM (active); in assay [4], 0.469 µM (active); in [5], 0.662 µM (active). Further, the Potency is 1.87 µM (active) in [16]; 0.332 µM (active) in assay [7]; 2.64 µM (active) in assay [19]; 2.09 µM (active) in assay [8]; 0.935 µM (active) in assay [9]; 2.64 µM (active) in assay [10]. Besides, the Potency is 2.96 µM (active) in assay [11], 0.833 µM (active) in assay [17] and 0.662 µM (active) in [13].
`N#Cc1c(O)c2c(-c3ccc(-c4ccccc4O)cc3)csc2[nH]c1=O`: the Potency result in assay [1], in assay [18], in assay [15], in assay [2], in assay [3] and in [7] was “inactive” in each case. Moreover, the Potency result in [8], in assay [9] and in assay [17] was “inactive” throughout. In assay [11], the Potency is 5.26 µM (active).
For `CC[C@H](CO)Nc1nc(NCc2ccccc2)c2ncn(C(C)C)c2n1`, the Potency in assay [1] is 16.6 µM (active); in [14], 9.35 µM (active); in assay [5], 18.7 µM (active); in [16] it was 26.4 µM (active); in [19], 18.7 µM (active); in [8] it was 18.7 µM (active). In addition, the Potency in assay [9] was 20.9 µM (active); in [13], 4.18 µM (active). Also, the Potency result in assay [2] and in assay [17] was “inactive” in each case.
For the compound `C=CC(=O)Nc1cccc(Oc2nc(Nc3ccc(N4CCN(C)CC4)cc3OC)ncc2Cl)c1`, the Potency in assay [1] was 0.0296 µM (active); in assay [7], 0.469 µM (active); in [19] it was 20.9 µM (active); in assay [10], 37.2 µM (active). The Potency entry in assay [4] is “inactive”.
With `OCc1ccc(-c2ccc(-c3ccc(CO)s3)o2)s1`, the Potency in [1] was 20.9 µM (active); in [18], 18.7 µM (active); in [5] it was 6.62 µM (active); in [16], 16.6 µM (active); in assay [7], 2.64 µM (active); in assay [19], 16.6 µM (active). Moreover, the Potency in assay [8] is 16.6 µM (active); in assay [9] it was 3.72 µM (active); in assay [11] it was 23.5 µM (active); in assay [17], 0.235 µM (active); in assay [12], 1.87 µM (active). Moreover, the Potency entry in assay [15], in assay [2] and in [3] was “inactive” throughout.
With `COCCOc1ccc2c(c1)ncn2-c1ccc2cccc(N3CCC(N)CC3)c2n1`, the Potency is 5.9 µM (active) in [20]; 2.09 µM (active) in assay [14]; 0.418 µM (active) in [18]; 2.96 µM (active) in [15]; 10.5 µM (active) in [2]; 0.526 µM (active) in assay [3]. In addition, the Potency in assay [4] is 0.59 µM (active); in assay [5] it was 9.35 µM (active); in [6], 5.9 µM (active); in [7], 0.0469 µM (active); in assay [19] it was 4.18 µM (active); in assay [8], 6.62 µM (active). The results for the Potency in assay [11] and in [17] were 9.35 µM (active) and 0.0372 µM (active), respectively.
As to `O=c1[nH]c(=O)n(C2CCCO2)cc1F` (centres undefined), the Potency entry in assay [1], in assay [18], in [15], in assay [2], in [3] and in assay [5] was “inactive” each time. Further, the Potency entry in assay [16], in assay [6], in [19], in [8], in assay [9] and in assay [10] was “inactive” each time. Besides, the Potency result in [17] and in assay [13] was “inactive” in each case. In addition, the Potency in [11] is 19.1 µM (active).
With `C=CC(=O)Nc1cc2c(Nc3ccc(F)c(Cl)c3)ncnc2cc1OCCCN1CCOCC1`, the Potency in assay [1] was 2.96 µM (active); in [18] it was 5.9 µM (active); in assay [7], 0.833 µM (active); in assay [19], 16.6 µM (active); in assay [8] it was 4.69 µM (active); in assay [9], 2.64 µM (active). For the same compound, the Potency is 14.8 µM (active) in assay [11] and 0.526 µM (active) in assay [12]. Moreover, in [5], the Potency entry was “inactive”.
For the compound `CC(=O)OCC(=O)[C@@]1(O)[C@H](C)C[C@H]2[C@@H]3C=C(C)C4=Cc5c(cnn5-c5ccccc5)C[C@]4(C)[C@@H]3[C@@H](O)C[C@@]21C`, the Potency in [1] is 5.9 µM (active); in assay [18] it was 4.69 µM (active); in [2] it was 8.33 µM (active); in assay [5] it was 16.6 µM (active); in assay [16], 9.35 µM (active); in assay [6] it was 9.35 µM (active). Also, the Potency was 5.26 µM (active) in [7], 10.5 µM (active) in assay [8], 16.6 µM (active) in [11] and 8.33 µM (active) in assay [17].

Values taken from PubChem BioAssay (NCATS).
